Results taken from PubChem BioAssay (NCI).
This is part of a sample that, as a whole, favours compounds with a hit. Of some 83,000 tested, about 20% had one in any assay.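 48-hour exposure, single concentration, 96-well plates; percent growth endpoint where 0 means no net growth. Active: below 10.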 A number with no mark means an inactive call. Calls of active or inactive are those of the source.

test system: SNB-75 CNS; assay: NCI-60 one-dose screen, 48 h (100 = growth as untreated, 0 = no growth, -100 = all killed); conditions: 10 µM unless noted

SMILES | growth
COc1cc2c(c(OC)c1OC)C(=O)CC(c1cccc(NC(=O)c3cc(NC(=O)[C@H](C)N)ccc3Cl)c1)O2 (some centres not stated) | 76.1%
C#CCOc1cc(N(CC)CC)ccc1C(C(=O)NC(C)(C)C)N(C(=O)C1CCc2cc(F)ccc2O1)c1cc(C)cc(C)c1 (configuration not stated) | 45.7%
Cc1ccc(C2=NN(c3nc(-c4cc5ccccc5oc4=O)cs3)C(c3ccc(C)cc3)C2)cc1 (configuration not stated) | 96.2%
Cn1cc(-c2nc(N)nnc2-c2c[nH]c3ccc(F)cc23)c2cc(Br)cnc21 | -15.8% (active)

test system: SNB-19 CNS; assay: as above; conditions: 10 µM unless noted

SMILES | growth
Brc1ccc(-c2n(Cc3ccc4ccccc4c3)c(-c3ccccc3)c(-c3ccccc3)[n+]2Cc2ccc3ccccc3c2)cc1 | -93.4% (active)
O=C1CCCc2cc(OCC(=O)N3CCCCC3)ccc2N1 | 99.7%
COc1cc2c3c(n(CCCN4CCC[C@@H]4CO)c(=O)c2cc1OC)-c1cc2c(cc1C3=O)OCO2 | -90.1% (active)
CC(=O)c1c(N)c(C#N)cn1-c1ccc(Cl)cc1Cl | 102%
Cc1ccc(C2CC(c3ccc(S(=O)(=O)NCCNc4nc(Nc5ccc(F)cc5)nc(N(C)C)n4)cc3)=Nc3c(N)nc(N)nc3N2)cc1 (configuration not stated) | 60.4%
Cc1ccc(C(=O)C(c2c[nH]c3ccccc23)c2c[nH]c3ccccc23)cc1 | 87.4%
COc1cc(-c2nc3ccc(C)cc3[nH]2)ccc1OCc1nnc(-c2ccc(Br)cc2)o1 | 57.7%
Nc1nnc(-c2c[nH]c3ccc(Br)cc23)c(-c2c[nH]c3ncc(Br)cc23)n1 | 47%
Cc1ccc(-c2nc(C#N)c(S(=O)(=O)N3CCN(S(=O)(=O)c4ccc(Cl)cc4)CC3)o2)cc1 | 68.9%
CCOC(=O)C1=C(N)N(c2ccccc2)C2=C(C(=O)CC(C)(C)C2)C1c1ccccc1Cl (configuration not stated) | 70.5%
Cc1ccc(C(=O)NN2C(=O)/C(=C/C=C/c3ccc([N+](=O)[O-])o3)SC2=S)cc1 | -100% (active)
CCCS(=O)(=O)N1CCCC(C(=O)Nc2nc3ccc(NC(=O)c4ccc(F)c(OC)c4F)cc3s2)C1 (configuration not stated) | 63.7%
O=C1CC(Sc2n[nH]c(-c3ccncc3)n2)C(=O)N1c1ccc(Br)cc1 (configuration not stated) | 96.1%
COc1ccc(NC(=O)Nc2ccc(OCc3ccc(F)cc3)cc2)cc1 | 46.9%
COc1ccc(/C=C/c2nc3ccccc3n3c(-c4ccc(Cl)cc4)nnc23)cc1 | 94.7%
CC1(C)CC[C@]2(C(=O)O)CC[C@]3(C)C(=CCC4[C@@]5(C)C[C@@H](O)[C@@H]6OC(c7ccccc7Br)OC[C@@]6(C)C5CC[C@]43C)C2C1 (some centres not stated) | 27.7%
CC(=O)OCC1OC(OC2C(COC(C)=O)OC(n3cc(COc4ccc5ccc(=O)oc5c4)nn3)C(OC(C)=O)C2OC(C)=O)C(OC(C)=O)C(OC(C)=O)C1OC(C)=O (configuration not stated) | 100%
COc1ccc(Cc2nn(CC(=O)N/N=C/c3ccc(F)cc3)c(=O)c3c(C)noc23)cc1 | 20.1%
O=C(c1ccccc1)C(c1c[nH]c2ccccc12)c1c[nH]c2ccccc12 | 91.7%
N=C1N=C(SCc2nc3ccccc3[nH]2)NC(=O)/C1=C/c1ccc(Cl)cc1 | 105%
Cn1cc(-c2cc3nc(-c4c[nH]c5ccc(Cl)cc45)cc(N)n3n2)c2ccccc21 | -72.3% (active)
CC1(C)CC[C@]2(C(=O)O)CC[C@]3(C)C(=CCC4[C@@]5(C)C[C@@H](O)[C@@H]6OC(c7ccco7)OC[C@@]6(C)C5CC[C@]43C)C2C1 (some centres not stated) | 28.4%
COc1ccc(C2CC(c3ccc(S(=O)(=O)NCCNc4nc(Nc5ccc(F)cc5)nc(N(C)C)n4)cc3)=Nc3c(N)nc(N)nc3N2)cc1 (configuration not stated) | 76.3%
O=C(Nc1ccccc1)N1CCN(c2cc(-c3cn(-c4ccccc4)nc3-c3cccc(O)c3)ccn2)CC1 | 81.9%
CNS(=O)(=O)c1ccc(Nc2ccc(C(F)(F)F)cc2)c(-c2cn(C)cn2)c1 | 49.5%
CCS(=O)(=O)N1CCCC(C(=O)Nc2nc3ccc(NC(=O)c4ccc(F)c(OC)c4F)cc3s2)C1 (configuration not stated) | 78.9%
COc1ccc(CCC2c3c(cc4c(c3OC)OCO4)CCN2C)cc1 (configuration not stated) | -2.75% (active)
Nc1nc(-c2ccccc2)c(N=Nc2ccc([N+](=O)[O-])cc2Cl)s1 | 96.3%
